E coli growth-1 – E. coli growth inhibition, primary screen, OD600; Escherichia coli growth, 23 h; stronger effect = lower value; OD600 absorbance (no concentration beside the values); 330,000 tested, 0.21% active;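 active = OD600 absorbance below the run mean of sample wells minus 3.6 SD, in any replicate, cut at about 0.56 in these data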
E coli growth-2 – E. coli V3065 growth inhibition, primary screen, counter-screen for AddAB inhibitor project, absorbance, OD600; 18 h; 330,000 tested, 0.27% active; inhibition, % at 11.9 µM;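 active = inhibition above the campaign's mean inhibition across all tested compounds plus 3 SD, cut at about 9.9% in these data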;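 also: uninfected addAB+ strain grown without phage in ampicillin broth; 0% = DMSO wells and 100% = ciprofloxacin 0.95 µg/ml wells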
AddAB inh – growth inhibition of E. coli expressing H. pylori AddAB, primary screen, AddAB inhibitor project, absorbance; inhibition, % at 11.9 µM; AID 435030, 2010; 330,000 tested, 0.29% active; in the data active = inhibition above about 12%;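 also: 0% = vehicle wells of infected cells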
phage Ecoli inh – growth loss of phage-infected E. coli, primary screen, RecBCD inhibitor project, absorbance, with phage, HTS. inhibition, % at 11.9 µM. 360,000 tested, 0.26% active; in the data active = inhibition above about 11%
Tat transport – E. coli Tat export inhibitors, primary screen, MC4100, TorA-mCherry reporter, fluorescence, single point. inhibition, % at 10 µM. AID 488895, 2010. 340,000 tested, 0.036% active;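 active = mean replicate inhibition at least 50% and at least half of replicates individually reaching 50%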;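 also: exported cargo escapes ClpAP degradation while cytoplasmic cargo is degraded and loses fluorescence; 0% = median of neutral control wells and 100% = median of NaSCN control wells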
AddAB conf – growth loss of phage-infected E. coli expressing H. pylori AddAB, confirmation, AddAB inhibitor project, absorbance, E. coli V3065, T4 phage, triplicate; shares compounds with AddAB inh; AID 488942, 2010; OD; T4 phage with gene 2 nonsense mutations; 880 tested, 64% active; inhibition, % at 11.9 µM;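 active = mean inhibition above a set limit taken from the earlier primary screen, cut at about 13% in these data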;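 also: higher means less bacterial growth since AddAB block lets phage replicate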
RecBCD counter – growth loss of RecBCD+ E. coli with mutant T4 phage, counter-screen for AddAB inhibitor project, absorbance, V66 E. coli | shares compounds with AddAB inh | OD growth | inhibition, % at 11.9 µM | 880 tested, 73% active;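 active = mean inhibition above the mean of solvent-only control wells plus 3 SD, cut at about 4% in these data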;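 also: optical density read after an 18 h incubation at 37 °C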
bact viab count – bacterial viability inhibition counter-screen, confirmation, counter-screen for AddAB inhibitor project, absorbance; inhibition, % at 11.9 µM; shares compounds with AddAB inh; AID 488956, 2010; 880 tested, 35% active; absorbance (AddAB counterscreen); in the data active = inhibition above about 25%
RecBCD conf – growth loss of phage-infected RecBCD+ E. coli, confirmation, RecBCD inhibitor project, absorbance, E. coli V66, T4 gene 2 phage | shares compounds with phage Ecoli inh | E. coli V66 + T4 2- phage, growth OD | inhibition, % at 11.9 µM | 890 tested, 45% active;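 active = mean inhibition over triplicates exceeding the hit threshold derived in the original primary screen, cut at about 11% in these data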
Ecoli viability – E. coli viability inhibition, counter-screen for RecBCD inhibitor project, absorbance, high throughput; shares compounds with phage Ecoli inh; absorbance (OD) growth; inhibition, % at 11.9 µM; 890 tested, 29% active; AID 651983, 2013; in the data active = inhibition above about 20%;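 also: E. coli strain V66 grown with compound alone and no phage infection; 0% = bacteria with DMSO vehicle only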
AddAB counter – growth loss of phage-infected AddAB-carrying E. coli, confirmation, counter-screen for RecBCD inhibitor project, absorbance, E. coli V3065, T4 phage; 890 tested, 45% active; inhibition, % at 11.9 µM; E. coli expressing H. pylori AddAB + T4 phage, OD growth; gene 2 mutant T4, recBCD-deleted host; shares compounds with phage Ecoli inh;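 active = mean inhibition above the solvent-only control wells' mean plus 3 SD, cut at about 22% in these data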;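 also: higher means less bacterial growth from phage killing when AddAB is blocked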
* marks the source's active call; other numbers are inactive results; nt = not tested or not shown. In the library only some 0.5% were active in any assay of this set; here they are far more common.

SMILES | E coli growth-1 | E coli growth-2 | AddAB inh | phage Ecoli inh | Tat transport | AddAB conf | RecBCD counter | bact viab count | RecBCD conf | Ecoli viability | AddAB counter
CS(=O)(=O)c1ccc([C@@H](O)[C@@H](CF)NC(=O)C(Cl)Cl)cc1 | nt | 85* | 84* | 85* | 147* | 87* | 90* | 87* | 92* | 94* | 84*
CN1CCN(c2ccc(NC(=O)c3ccc([N+](=O)[O-])o3)cc2Cl)CC1 | 0.31* | 92* | 99* | 23* | -12 | 98* | 24* | 95* | 15* | 20* | 85*
O=C(NNC(=O)c1cc(-c2ccncc2)nc2ccccc12)c1ccccc1O | 0.54 | 26* | 29* | 24* | -10 | 18* | 18* | 15 | 12* | 16 | 20
CNC[C@H](Cc1ccccc1)NC[C@@H](Cc1cccc2ccccc12)NCCc1ccc(C)cc1 | nt | -2 | -2 | 0 | 4 | nt | nt | nt | nt | nt | nt
O=C1c2ccccc2C2=Nc3ccccc3SC(c3ccc(Cl)cc3)C12 (configuration not stated) | 0.66 | 36* | 25* | 22* | -57 | 39* | 30* | 52* | 18* | 16 | 42*
COc1cccc(/C=N/Nc2ccc([N+](=O)[O-])cc2)c1O | nt | -1 | 0 | 1 | -15 | nt | nt | nt | nt | nt | nt
CCN1CCN(CCCOc2ccc(-c3ccccc3)cc2)CC1 | 0.62 | -1 | 2 | 3 | nt | nt | nt | nt | nt | nt | nt
CCCNC(=O)C1(C)CCCN(C(=O)Cc2cccc(OC)c2)C1 (configuration not stated) | nt | nt | nt | 2 | nt | nt | nt | nt | nt | nt | nt
COC(=O)c1sc(NC(=S)NC(=O)c2ccccc2Cl)nc1C | 0.68 | -1 | 0 | 2 | -3 | nt | nt | nt | nt | nt | nt
CN(C)Cc1c(O)ccc2occ(C(=O)c3ccc(F)cc3)c12 | nt | 0 | 0 | 3 | 4 | nt | nt | nt | nt | nt | nt
O=C(Nc1cccnc1)c1ccc([N+](=O)[O-])o1 | 0.41* | 96* | 97* | 20* | -37 | 98* | 20* | 91* | 13* | 17 | 101*
CCCCCCn1cc(C(=O)O)c(=O)c2cc(F)c(N3CCN(C(=O)OCC)CC3)cc21 | 0.68 | 4 | 2 | 2 | -3 | nt | nt | nt | nt | nt | nt
Cc1c(CC(=O)N2CCN(C(=O)C3COc4ccccc4O3)CC2)c(=O)oc2c(C)c(O)ccc12 (configuration not stated) | nt | -3 | 2 | 1 | -9 | nt | nt | nt | nt | nt | nt
CCOc1ccc(C(=O)Nc2ccc(N3CCN(C)CC3)cc2)cc1 | 0.62 | 0 | 4 | 5 | -2 | nt | nt | nt | nt | nt | nt
Cc1ccc(-n2c(-c3ccccc3)n[nH]c2=S)c(C)c1 | 0.69 | 0 | -1 | 4 | -4 | nt | nt | nt | nt | nt | nt
FC(F)(F)c1nnc(Nc2ccc(Cl)cc2)s1 | 0.52 | 5 | 6 | 7 | -6 | nt | nt | nt | nt | nt | nt
CC(C)COc1ccc(Cc2cnc(N)nc2N)cc1 | 0.24* | 7 | 12* | 16* | -5 | -1 | 9.2* | 3 | 7 | 5 | 11
c1ccc(-n2ncc3c(N4CCC5(CC4)OCCO5)ncnc32)cc1 | 0.78 | 2 | 1 | 1 | -10 | nt | nt | nt | nt | nt | nt
O=C(O)c1cn(C2CC2)c2cc(N3CCN(S(=O)(=O)c4ccc5c(c4)OCCO5)CC3)c(F)cc2c1=O | 0.082* | 97* | 99* | 93* | 12 | 98* | 98* | 101* | 102* | 102* | 103*

High-throughput results as filed in PubChem.
